Hits are enriched below; roughly 2.3% of the tested compounds scored in any of these assays.
FUS yeast rescue – rescues growth of FUS-expressing yeast; S. cerevisiae FUS-expressing, growth rescue, OD600, 24 h; Potency, µM (doses to about 76.6 µM), actives largely listed as activators; 0.24% of 390,000 active; AID 1347120;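 also: potency is read from the fitted curve at half-maximal effect; plate controls were DMSO vehicle for no effect and reference control for full effect; nearly all actives have a fitted effect of over 55% in size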
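Compound concentration series was pinned onto galactose-induced FUS-expressing yeast seeded at OD 0.005. Plates sat 24hr at 30C; absorbance at 600 nm gave growth. DMSO served as background control.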
TDP43 rescue – rescues yeast growth from TDP-43 toxicity; TDP-43 expressing yeast growth rescue, BacTiter-Glo, 24 h; Potency, µM (highest dose often 46.1 µM), for the others: top-dose growth rescue (activation), hits mostly activators; 1.8% of 410,000 active; AID 652104; also: potency is read from the fitted curve at half-maximal effect; % of control where 0% means no effect; nearly all actives have a fitted effect of over 50% in size
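Readout is BacTiter-Glo luminescence of cell growth, so inhibitors register as activators. TDP-43-expressing yeast at OD600=0.02 in galactose medium, after raffinose pregrowth to mid-log, were incubated with compound for 24 hr at 30 deg C.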
aSyn rescue – rescues yeast growth from alpha-synuclein toxicity; 0.14% of 370,000 active; Yeast expressing alpha-synuclein, growth rescue, BacTiter-Glo, 24 h; Potency, µM (doses to about 46.1 µM), for the others: at the top dose growth rescue (activation), most hits filed as activators; also: potency is read from the fitted curve at half-maximal effect; % of control where 0% means no effect; nearly all actives have a fitted effect of over 65% in size
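Screening used galactose-induced yeast with toxic alpha-synuclein levels, exposed to compound for 24 hr at 30 deg C. Cell growth, read with BacTiter-Glo luminescence, gave the measured signal.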
Akt phos inh – blocks phosphorylation of Akt; AID 651550; Neuro2A IGF-stimulated pAkt S473 HTRF, 20 min; hits give low values; activity change, % for hits at 50 µM; 0.32% of 360,000 active; in the data active = activity change below about -80%; inconclusive = mostly about -51% to -80%; also: % is scaled to controls: 0 for no effect and ±100 for the full control effect
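Single-point screen (50 µM final compound) in Neuro2A cells stimulated 20 min with 6 nM IGF at 37 deg C. After lysis, Ser473-phosphorylated Akt read by HTRF (ex 330 nm, em 615/665 nm) as the 665/615 ratio.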
Abeta rescue – A-beta toxicity reversal in yeast | yeast expressing A-beta42, growth rescue, OD600, 48 h; response scale: 0% DMSO, 100% iron-clioquinol control | Potency, µM (highest dose often 46.1 µM), hits mostly activators | 0.063% of 410,000 active | AID 1347071; also: potency is read from the fitted curve at half-maximal effect; nearly all actives have a fitted effect of over 55% in size
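Yeast A-beta toxicity model in growth medium with pinned compounds, 48 h at 30 C; growth read as absorbance at 600 nm. Normalized to FeCl3/clioquinol equimolar mix (positive) and DMSO (negative).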
Active calls of the source: *; ! = not confirmed by another sample; [ ] = dose if it differs, or a comment. Unless noted, calls follow the shape of the dose curve; as a rule, active = well fitted curve in the direction sought with a large enough effect; inconclusive = small, poorly fitted or top-dose-only effect, or another doubt; inactive = no such curve, though single readings can be large; an effect the other way counts as inactive or inconclusive.

What do the screens show for `COC(=O)[C@H](C)NC(=O)NCc1ccc(F)cc1`?
FUS yeast rescue: inactive; TDP43 rescue: -16%; aSyn rescue: -4%; Akt phos inh: -82%*; Abeta rescue: inactive

What do the screens show for `Cc1cccc(N2CCN(C(=O)COc3ccc4ccc(=O)oc4c3)CC2)c1C`?
FUS yeast rescue: inactive; TDP43 rescue: inconclusive; aSyn rescue: 14%; Akt phos inh: inactive; Abeta rescue: inactive

How did COc1ccc(OC)c(NC(=O)c2csc(Cl)c2OC)c1 do in these assays?
FUS yeast rescue: inconclusive; TDP43 rescue: 20µM*; aSyn rescue: 6%; Akt phos inh: inactive; Abeta rescue: inactive

Results for CCOc1ccc(C(=O)NCCc2csc(-c3ccc(C(F)(F)F)cc3)n2)cc1OCC ?
FUS yeast rescue: inactive; TDP43 rescue: 0%; Abeta rescue: inactive

Results for Clc1ccc(CSc2nnc(-c3cccnc3)o2)cc1 ?
FUS yeast rescue: inactive; TDP43 rescue: 11µM*; aSyn rescue: 8%; Akt phos inh: inactive; Abeta rescue: inactive

Results for CC1=C(C(=O)Nc2cccnc2)C(c2ccc(Cl)cc2)n2nc(-c3ccccc3)nc2N1 (centres undefined) ?
FUS yeast rescue: inactive; TDP43 rescue: 6%; Abeta rescue: inactive

What do the screens show for `O=C(O)CCSc1ccc2ccccc2n1`?
FUS yeast rescue: inactive; TDP43 rescue: 18µM*; aSyn rescue: 1%; Akt phos inh: inactive; Abeta rescue: inactive

How did O=C(Nc1ccc(Cl)cc1)N1CCC(c2ccccc2)C1 (centres undefined) do in these assays?
FUS yeast rescue: inactive; TDP43 rescue: 11µM*!; aSyn rescue: 1%; Akt phos inh: inactive; Abeta rescue: inactive

How did CCc1cccc(NC(=O)CCc2c(C)nc3c(c2C)c(=O)n(C)c(=O)n3C)c1 do in these assays?
FUS yeast rescue: inconclusive; TDP43 rescue: -14%; Abeta rescue: inactive

What do the screens show for `CCNC(=S)N/N=C1\C(=O)c2cccc3cccc1c23`?
FUS yeast rescue: inactive; TDP43 rescue: 20%; aSyn rescue: 3%; Akt phos inh: inactive; Abeta rescue: inactive

Results for Cc1ccc(S(=O)(=O)N2CCN(c3ccnc(-c4cccs4)n3)CC2)cc1 ?
aSyn rescue: 1%

Results for COC(=O)c1ccc(/C=C(\C#N)C(=O)NC(C)c2ccccc2)cc1 (centres undefined) ?
FUS yeast rescue: inactive; TDP43 rescue: 13µM*; aSyn rescue: inconclusive; Akt phos inh: inactive; Abeta rescue: inactive

What do the screens show for `O=C(CSc1nccn1-c1ccc(F)cc1)Nc1ccc(OC(F)(F)F)cc1`?
FUS yeast rescue: inactive; TDP43 rescue: 16µM*; Abeta rescue: inconclusive

How did COc1ccc(CCNC(=O)c2ccnc(C(C)(C)C)c2)cc1OC do in these assays?
FUS yeast rescue: inactive; TDP43 rescue: -6%; aSyn rescue: -7%; Akt phos inh: inactive; Abeta rescue: inactive

Results for Cn1c2ccccc2c2ncn(CCCN3CCOCC3)c(=O)c21 ?
FUS yeast rescue: inactive; TDP43 rescue: 6%; aSyn rescue: -3%; Akt phos inh: inactive; Abeta rescue: inactive

How did COc1ccc([N+](=O)[O-])cc1NC(=O)CC(C)c1ccccc1 (centres undefined) do in these assays?
FUS yeast rescue: inactive; TDP43 rescue: 16µM*; aSyn rescue: -1%; Akt phos inh: inactive; Abeta rescue: inconclusive

What do the screens show for `Cc1onc(-c2ccc3c(c2)OCO3)c1-c1ccc2[nH]ccc2c1`?
FUS yeast rescue: inactive; TDP43 rescue: 22µM*; aSyn rescue: -24%; Akt phos inh: inactive; Abeta rescue: inactive

How did Cn1nnnc1-c1cc(Br)ccc1NC(=O)c1ccccc1 do in these assays?
FUS yeast rescue: inactive; TDP43 rescue: 7%; aSyn rescue: -7%; Akt phos inh: -104%*; Abeta rescue: inactive

Results for CCOC(=O)c1ccc(N=c2scc(C)n2CC)cc1 ?
FUS yeast rescue: inactive; TDP43 rescue: -7%[0.397 µM]; aSyn rescue: 7%; Akt phos inh: inactive; Abeta rescue: inactive

What do the screens show for `CCOC(=O)c1ccccc1NC(=O)Nc1cc2c(cc1N1CCCC1)n(C)c(=O)n2C`?
FUS yeast rescue: inactive; TDP43 rescue: -24%; Abeta rescue: inactive

How did CCOC(=O)C1CCN(C(c2cc3ccc(C)c(C)c3[nH]c2=O)c2nnnn2C2CCCCC2)CC1 (centres undefined) do in these assays?
FUS yeast rescue: 35µM*; TDP43 rescue: 0%; aSyn rescue: 13%; Akt phos inh: inactive; Abeta rescue: inactive

Results for COc1ccc(/C=N/NC(=O)c2ccc(NC(C)=O)cc2)cc1COc1ccc(F)cc1F ?
FUS yeast rescue: 25µM*; TDP43 rescue: 9%; aSyn rescue: -4%; Akt phos inh: inactive; Abeta rescue: inactive

What do the screens show for `N#Cc1nc(COc2cccc(Cl)c2)oc1NCc1ccco1`?
FUS yeast rescue: inactive; TDP43 rescue: inconclusive; aSyn rescue: -5%; Akt phos inh: inactive; Abeta rescue: inactive

What do the screens show for `CN(CC(=O)Nc1ccc(Cl)cc1F)S(=O)(=O)c1ccc2c(c1)n(C)c(=O)c(=O)n2C`?
FUS yeast rescue: inactive; TDP43 rescue: 24%; Abeta rescue: inactive

What do the screens show for `Cc1ccccc1NC(=O)c1oc2c(c1C)-c1nn(Cc3cccc(Cl)c3)cc1CC2`?
FUS yeast rescue: inactive; TDP43 rescue: 6%; Abeta rescue: inactive

Results for O=S(=O)(c1ccc2c(Cl)cccc2c1)N1CCN(c2nc(-c3cccs3)nc3ccccc23)CC1 ?
aSyn rescue: -3%

What do the screens show for `CC(=NC1CCCC1)c1c(C)[nH]n(-c2nc3ccccc3s2)c1=O`?
FUS yeast rescue: inactive; TDP43 rescue: 27%; aSyn rescue: 0%; Akt phos inh: -116%*; Abeta rescue: inactive

What do the screens show for `Cc1ccccc1C(=O)Nc1nnc(-c2ccc(F)cc2)o1`?
FUS yeast rescue: inactive; TDP43 rescue: inconclusive; aSyn rescue: 18µM*; Akt phos inh: inactive; Abeta rescue: 22µM*

Results for O=C(O)CNC(=S)N(Cc1ccccc1)Cc1cccs1 ?
FUS yeast rescue: inactive; TDP43 rescue: -13%[1.82 µM]; aSyn rescue: 1%; Akt phos inh: inactive; Abeta rescue: inactive

How did COC(=O)CSc1nnc(CSc2nc(C)cc(C)n2)n1Cc1ccco1 do in these assays?
FUS yeast rescue: inactive; TDP43 rescue: -6%; aSyn rescue: -2%; Akt phos inh: -97%*; Abeta rescue: inactive

Results for O=C(/C=C/c1ccc(F)cc1)NC(=S)NNC(=O)[C@H]1C[C@@H]1c1ccccc1 ?
FUS yeast rescue: inactive; TDP43 rescue: 6.3µM*; aSyn rescue: 10µM*; Akt phos inh: inactive; Abeta rescue: inconclusive

Results for COc1ccc(N2CC(NC(=O)/C=C\c3ccc4c(c3)OCO4)CC2=O)cc1OC (centres undefined) ?
FUS yeast rescue: inactive; TDP43 rescue: 7%; Abeta rescue: inactive

Results for C[C@@H](NCCCc1cccc(C(F)(F)F)c1)c1cccc2ccccc12 ?
aSyn rescue: -16%

What do the screens show for `N#C/C(=C\c1ccc(O)cc1)C(=O)NCC1CCCO1` (centres undefined)?
FUS yeast rescue: inactive; TDP43 rescue: 27%; aSyn rescue: -1%; Abeta rescue: inactive

Screening results (PubChem BioAssay)
